The entries come from a sample that favours hits as a whole.
14-3-3g Raf – alters human 14-3-3 gamma binding to Raf peptide | AID 422 | FP, 14-3-3gamma / TMR-pS259-Raf peptide binding | inhibition, % at 40 µM | actives 0.19% (n = 160,000) | P61981; in the data active means inhibition above about 30%
Target sequence (P61981 whole entry, looked up): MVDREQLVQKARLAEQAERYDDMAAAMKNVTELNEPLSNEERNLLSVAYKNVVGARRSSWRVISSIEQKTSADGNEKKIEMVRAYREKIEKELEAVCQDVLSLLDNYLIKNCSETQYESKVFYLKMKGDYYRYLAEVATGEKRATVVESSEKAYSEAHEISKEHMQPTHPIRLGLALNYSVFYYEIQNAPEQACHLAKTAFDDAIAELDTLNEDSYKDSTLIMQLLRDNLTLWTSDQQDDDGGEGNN
Of the large screens only hits and unclear results are named; the others gave an inactive call; ! = repeats disagree.

COc1ccc2c3c(cccc13)OCC2=O	none
CC(=O)Oc1ccc(OC(C)=O)c2c1C(=O)c1ccccc1C2=O	14-3-3g Raf 69
O=C(O)C1Cc2c([nH]c3ccccc23)C(c2ccccc2)N1 (stereo not given)	none
CCN(CC)c1cc(N(CC)c2ccccc2)c([N+](=O)[O-])c2nonc12	none
CCc1ccc(-c2nc(-c3cc4ccc(OC(C)=O)cc4oc3=O)sc2C)cc1	none
C[C@H](Cc1ccc(O)c(O)c1)[C@@H](C)Cc1ccc(O)c(O)c1	none
Cc1ccc(CNC(=O)c2c(C)cc(=O)oc2C)cc1	none
O=C(Nc1ccc(Oc2ccccc2)cc1)C(Cc1ccccc1)N1C(=O)c2ccccc2C1=O (stereo not given)	none
Cc1cccc(N(CC(=O)NC2CCCCC2)S(=O)(=O)c2ccccc2)c1C	14-3-3g Raf 38
CS(=O)(=O)Nc1ccc(C2=NN(S(C)(=O)=O)C(c3ccccc3F)C2)cc1 (stereo not given)	none
Cc1ccc2cc3cc(C(=O)N4CCC(C)CC4)oc3nc2c1	none
CNc1ccc(OC)c2c1C(=O)c1ccccc1C2=O	none
O=C(CSc1nc2c(c(=O)n1-c1ccc(Br)cc1)SCC2)Nc1ccccc1	none
CCC(=O)Nc1cccc(-c2cn3cccc(C)c3n2)c1	14-3-3g Raf 31
CCc1ccc(OCC2c3cc(OC)c(OC)cc3CCN2C(=O)C2CCCCC2)cc1 (stereo not given)	none
O=C(O)Cn1c2ccccc2c2nn3cc(-c4ccccc4)nc3nc21	14-3-3g Raf 119
Cc1cc(=O)oc(C)c1C(=O)NCc1ccccn1	14-3-3g Raf 44.5!
CC1(C)Cc2c(sc3ncn4nc(COc5ccccc5)nc4c23)C(C)(C)N1	none
Nc1cc(-c2ccco2)no1	none
COc1cc(OC)cc(C(=O)Nc2ccc3c(c2)oc2ccccc23)c1	none
O=C(Nc1c2c(nn1-c1cccc(Cl)c1)CSC2)c1ccccc1I	none
CC1CCC2C(=O)N(c3cccc(OCC(=O)c4ccc(Br)cc4)c3)C(=O)C2C1 (stereo not given)	none
Cc1ccccc1CS(=O)(=O)Cc1ccc(C(=O)NCc2ccccn2)o1	14-3-3g Raf 33.5
O=C1c2ccccc2-c2ncnc3cccc1c23	none
COc1ccc(-c2nc(CSCC(=O)N3CCC(C(N)=O)CC3)c(C)o2)cc1OC	none
COC(=O)C1=C(C)N(C)C(=O)NC1c1c(Cl)nc2ccccn2c1=O (stereo not given)	none
Nc1ccc2nc(-c3ccco3)[nH]c2c1	none
CCn1c(CSc2nccn2C)nc2cc(C(=O)O)ccc21	14-3-3g Raf 57
CCN(CC)c1ccc(-c2cc(C#N)on2)cc1	14-3-3g Raf 41
Cc1ccc2cc3cc(C(=O)N4CCN(C5CCCCC5)CC4)oc3nc2c1	none
O=C(O)CCCNc1cc(N2CCN(C3CCCCC3)CC2)c2noc3c2c1C(=O)c1ccccc1-3	none
CC(Cc1ccc(O)c(O)c1)C(C)Cc1ccc(O)c(O)c1 (stereo not given)	14-3-3g Raf 60
CC1(C)CC(=O)C2=C(C1)Nc1ncnn1C2c1ccc(C(F)(F)F)cc1 (stereo not given)	none
CCOC(=O)c1c(NC(=O)CN2CCOCC2)sc2c1CCCC2	none
CCc1ccc(Nc2cc(C(=O)O)c3ccccc3n2)cc1	none
N#CCCc1cccc(NC(=O)c2cc3nc(-c4ccc5c(c4)OCO5)cc(C(F)(F)F)n3n2)c1	none
Cc1ccc(NC(=O)c2cc3n(n2)C(C(F)(F)F)CC(c2ccc(Cl)cc2)N3)cc1C (stereo not given)	none
CCCc1ccc(O)c(N=Cc2cc(Br)cc(OC)c2O)c1	14-3-3g Raf 85.4
Cc1cccc(C)c1N1C(=O)c2ccc([N+](=O)[O-])c3c([N+](=O)[O-])ccc(c23)C1=O	none
O=C1c2ccccc2-c2onc3ccc(Nc4ccccc4)c1c23	none
Cc1nc2ccc3nc(NC(=O)c4sc5ccccc5c4Cl)sc3c2s1	none
CCOC(=O)c1n[nH]c([N+](=O)[O-])c1Cl	none
COc1ccc(-c2nn(-c3ccccc3)cc2C(=O)OCC(C)C)cc1OC	none
Cc1cc2c(N)cccc2nn1	14-3-3g Raf 44.3
CC(C)c1cc(NS(=O)(=O)c2ccccc2)cc(S(=O)(=O)c2ccc(Cl)cc2)c1O	none
Cc1ccccc1CS(=O)(=O)Cc1ccc(C(=O)NCc2ccco2)o1	none
CCOC(=O)c1ccc(NC(=O)Cn2cccc2)cc1	none
CNC(=O)c1c(NC(=O)c2cccs2)sc2c1CCC(C(C)(C)C)C2 (stereo not given)	none
O=C(Nc1ccc2oc(-c3ccc(F)cc3)nc2c1)c1ccc(-c2cccc([N+](=O)[O-])c2)o1	none
COc1ccc(C2CC(C(F)(F)F)n3ncc(C(=O)Nc4sc5c(c4C(=O)OC(C)C)CCCC5)c3N2)cc1 (stereo not given)	none
Cc1oc(-c2ccsc2)[n+]([O-])c1C	none
CCN(C(=O)c1cc2cc3ccc(OC)cc3nc2o1)c1cc(C)ccc1C	none
NS(=O)(=O)c1ccc(NC(=O)CSc2nnc3ccccn23)cc1	none
COC(=O)Cn1c2ccccc2c2nc3ccccc3nc21	none
O=C(Nc1cccnc1)c1cccnc1	none
CCOc1cc(C2C3=C(CCCC3=O)N(CC)C3=C2C(=O)CCC3)ccc1O	none
CC(=O)Nc1ccc(S(=O)(=O)N2CCN(C(=O)COc3cccc(C)c3)CC2)cc1	none
COc1cc(-c2nc3cc4ccccc4cc3nc2-c2ccc(O)c(OC)c2)ccc1O	none
COc1ccc2cc3cc(C(=O)NC(C)CCc4ccccc4)sc3nc2c1 (stereo not given)	none
CC(C)CCNC(=O)c1ccc(CNS(=O)(=O)c2ccc(F)cc2)cc1	none
Cc1ccc(N=Cc2c(O)cc(C)c(Cl)c2C)cc1	none
O=C(CN1CCN(Cc2ccc(F)cc2)C1=O)NCc1ccccc1Cl	none
CCC(=O)Oc1c(-c2ccccc2)c2nc3ccccc3nc2c2ccccc12	none
Cc1ccc(C(=O)NCC(C)(C)O)cc1	14-3-3g Raf 67
Cc1c(C(=O)NCc2ccccn2)oc2ccc(S(=O)(=O)N3CCOCC3)cc12	14-3-3g Raf 129
COc1ccc(N2CCN(C(=O)c3cc4c(=O)oc5ccccc5c4s3)CC2)cc1	none
C=CCc1cccc(C=Nc2cc(Br)ccc2O)c1O	14-3-3g Raf 43
Cc1cccc(N(CC(=O)NC2CC3CCC2C3)S(=O)(=O)c2ccccc2)c1C (stereo not given)	none
Cc1ccc(CNC(=O)c2ccc(N(C)S(=O)(=O)c3ccccc3)cc2)cc1	14-3-3g Raf 53
O=C(O)C1CC=CCC1C(=O)Nc1cccc(O)c1 (stereo not given)	none
CCc1ccc(C2=NN(C(=O)c3cccnc3)C(O)(C(F)(F)F)C2)cc1 (stereo not given)	none
COc1cc(C(=S)N2CCCCC2)cc(OC)c1OC(=O)c1ccc(C)cc1	none
COc1ccc(C(=O)CSc2nccn2C)cc1OC	none
Cc1c(C(=O)NCc2ccccn2)oc2ccc(S(=O)(=O)N3CC(C)CC(C)C3)cc12 (stereo not given)	none
Cc1ccc2cc3cc(C(=O)NC4CC4)oc3nc2c1	14-3-3g Raf 36.2
O=C1c2ccccc2C(=O)c2cc(O)ccc21	none
CC(Cl)=CCN1C(=O)C(=O)c2cc(C)ccc21	none
Cc1ccc(-c2nc3cc(NC(=O)c4ccc5c(c4)OCCO5)ccc3o2)cc1	none

Bioassay records deposited in PubChem BioAssay by Emory University Molecular Libraries Screening Center.
